Source: PubChem BioAssay
PfHsp90 yeast 2 – reduces growth (ATP signal) of yeast expressing P. falciparum Hsp90. S. cerevisiae expressing PfHsp90, BacTiter-Glo ATP, 48 h; yeast lacking PDR1 and PDR3 efflux regulators. 310,000 compounds, 0.32% hits. inhibition, % at 9.4 µM;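 active = every replicate shows inhibition above about 80%, whatever the replicate mean, limit read from the data; inconclusive = mean inhibition reaches the set limit but some replicate falls short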;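 also: 0% = DMSO neutral controls and 100% = 20 µM radicicol positive controls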
Wnt act – activates Wnt/beta-catenin signaling in a reporter cell assay. activation, % at 9.35 µM. AID 743398. 300,000 compounds, 1.2% hits. activator, plate reader; in the data active = activation above about 30%, passing the limit was not always enough; inconclusive = no clear call, values can overlap the other calls;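 also: 0% = neutral control wells and 100% = positive control wells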
Vif inh – inhibitors of HIV Vif. HEK293T cells, Vif self-association by quenched fluorescence, imaging, 24 h. inhibition, % at 7.49 µM. AID 602346. 340,000 compounds, 0.35% hits; in the data active = inhibition above about 50%, passing the limit was not always enough; inconclusive = no clear call, values can overlap the other calls; inactive = below about 31%
esBAF inh – SWI/SNF esBAF complex inhibition | 350,000 compounds, 2% hits | reporter increase, % at 12.5 µM | mouse ES cells, Bmi1-luciferase knock-in reporter, 24 h; 100% = twice the neutral-well signal; in the data active = activation above about 40%; inconclusive = no clear call, values can overlap the other calls;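 also: 0% = median of the plate's neutral control wells and 100% = double that signal; a rise in the Bmi1 reporter signal indicates esBAF inhibition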
N-glyco inh – blocks N-linked glycosylation in D54 reporter cells; AID 588692; 360,000 compounds, 0.23% hits; D54 ERlucT glycosylation luciferase reporter, 24 h; percent of 100 nM tunicamycin response; reporter increase, % at 12.5 µM;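 active = mean luciferase reporter signal, scaled so untreated is 0 and the glycosylation-blocking control 100, at or above a set limit in every replicate; inconclusive = mean reaches the limit but not every replicate does; inactive = mean below the limit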;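 also: luciferase carries N-glycosylation sites so blocking glycosylation raises the light; 0% = median of neutral control wells and 100% = median of 100 nM tunicamycin wells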
MITF act – MITF TRPM1 promoter activation in melanoma cells | SK-MEL-5 TRPM1-promoter luciferase, 24 h; % of positive control, neutral wells = 0 | activation, % at 12.5 µM | 300,000 compounds, 0.75% hits;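 active = mean activation of at least 80% with every replicate also reaching 80%; inconclusive = mean reaches 80% but some replicate falls short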;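 also: 0% = neutral control wells and 100% = parthenolide positive control wells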
* marks the source's active call; other numbers are inactive results; u = inconclusive; x = no result shown. Compounds with a hit are over-represented: about 3% of the library has one in this group of screens.

SMILES	PfHsp90 yeast 2	Wnt act	Vif inh	esBAF inh	N-glyco inh	MITF act
COc1ccc(NC(=O)Nc2ccc(F)c(Cl)c2)cc1	-8	45*	-9	x	-5	127*
COc1ccc2c(c1)Cc1sc(NC(=O)c3cccnc3)nc1-2	-21	4	-6	x	4	33
Cn1cc(Br)c(C(=O)NNC(=O)c2ccc(Cl)cc2)n1	-1	51*	-8	30	1	19
O=C(O)CCc1ccc(-c2ccc(Br)cc2)n1-c1cccc(O)c1	-3	17	-5	73*	1	-25
CC(C)COc1ccc(C(=O)Nc2ccccc2[N+](=O)[O-])cc1	-4	80*	-3	x	0	49
C=CCOc1ccccc1C(=O)/C=C1/C(=O)Nc2ccccc21	-24	3	-3	-4	32*	-9
O=C(Nc1cccc(-c2csc(Nc3ccccc3)n2)c1)c1ccccc1	-46	27	-11	57*	-1	106*
Cc1cccc2sc(NC(=O)c3ccc(OCC4CCCO4)cc3)nc12 (stereo not given)	-5	9	-7	59*	-1	16
CC(C)=CC(=O)Nc1ccc(OCc2ccccc2)cc1	3	41*	15	50*	-2	64
O=C(NNc1ccccc1)Nc1ccccc1F	-11	5	1	0	0	3
Cc1ccccc1-n1c(=O)n(CCc2ccccc2)c(=O)c2[nH]cnc21	2	1	-6	6	0	2
CC(=O)Nc1ccc(OC/C=C(\C)Cl)cc1	-23	x	0	55*	-6	29
O=C(CN1C(=O)NC2(CCCCCC2)C1=O)c1ccc(Cl)cc1	3	15	-1	52*	0	56
CC(C)Nc1ccc(C(CC(N)=O)NC(=O)c2ccccc2)cc1[N+](=O)[O-] (stereo not given)	-7	-3	6	-3	-1	9
O=C(Nc1ccccc1)C1=C[C@@H](c2ccc(Br)cc2)C[C@@H](OCCCCO)O1	-12	23	-1	57*	2	72
CSc1cccc(N2CC(C(=O)NCCC3=CCCCC3)CC2=O)c1 (stereo not given)	3	-1	66*	x	1	23
Cc1cccc(C(=O)Nc2cccc(Br)c2)c1[N+](=O)[O-]	-19	0	-1	x	0	-3
COc1cc(O)cc(/C=C/c2ccccc2)c1	x	-3	-21	51*	-5	79
CN(Cc1cccc(F)c1)C(=O)CN1C(=O)NC2(CCc3ccccc32)C1=O (stereo not given)	2	3	-3	9	-1	-5
Cc1cccc(C)c1C(O)c1ncc(-c2cccc3ccccc23)[nH]1 (stereo not given)	x	0	-6	-2	-1	x
Cc1cccn2c(=O)c3cc(C(=O)NCc4ccc(F)cc4)c(=N)n(CC4CCCO4)c3nc12 (stereo not given)	21	-3	0	-7	7	8
COc1ccc(-c2cnn3c(N)c(S(=O)(=O)C(C)(C)C)cnc23)cc1	-12	2	-3	18	3	16
O=C(NN=C1CCCCC1)NC1CCCCC1	-3	6	-1	x	2	1
C=C(C)C(=O)Nc1cccnc1Oc1ccc(F)cc1	8	-3	15	-7	0	9
COc1ccc(/C=C/C(=O)C2C(=O)C=C(C)OC2=O)cc1O (stereo not given)	51	35*	7	51*	-6	-9
SMILES	PfHsp90 yeast 2	Wnt act	Vif inh	esBAF inh	N-glyco inh	MITF act
O=C(Nc1ccc(-c2nc3cccnc3s2)cc1)c1ccc(Cl)nc1	18	8	-4	19	-4	89*
Cc1ccsc1C(=O)Nc1ccc(OCc2ccccc2)cc1	6	17	-12	54*	-4	55
COc1ccc(CN(C)C[C@@H]2OCCCC[C@H](C)Oc3ccc(NC(=O)NC(C)C)cc3C(=O)N([C@@H](C)CO)C[C@H]2C)cc1	x	x	x	0	x	x
COCC(=O)N(C)C[C@H]1Oc2cc(C#Cc3cccnc3)ccc2S(=O)(=O)N([C@@H](C)CO)C[C@@H]1C	x	x	x	-3	x	x
COC(=O)C1=NNC(C(=O)c2ccco2)C1c1ccc(OC)cc1 (stereo not given)	21	0	52*	-1	0	-2
COC(=O)CSc1nc2ccccc2o1	-5	11	0	-2	1	-8
Cc1cc(=O)n(C(C)(C)C)c(=O)n1Cc1ccccc1	18	0	-4	1	2	-1
C/C(=N\NC(=O)c1cc(C)oc1C)c1ccc(N2CCOCC2)cc1	x	-1	2	x	1	-3
Fc1ccccc1C1CC(c2ccco2)=Nc2ccccc2S1 (stereo not given)	17	35*	-2	11	-3	-8
CC(C)CCN1CCC(CN2C(=O)C(=O)NC[C@@H]2CC(C)C)CC1	x	-2	3	-5	3	x
CCc1cccc2cc3c(N)c(C(=O)Nc4ccc(S(=O)(=O)N5CCCC5)cc4)sc3nc12	-12	-13	68*	x	6	7
Cc1ccc(NC(=O)c2cn(-c3cccc(C)n3)cn2)cc1	-7	x	-5	26	0	106*
Cc1ccc(C(=O)Nc2ccc(C(F)(F)F)n(C)c2=O)cc1	8	54*	x	x	-3	23
COCCCN1C(=O)C(O)=C(C(C)=O)C1c1cccc(F)c1 (stereo not given)	-19	x	-9	-4	2	x
O=C(CSc1ncccn1)NC(=O)Nc1ccc2c(c1)OCCO2	-7	5	60*	31	3	52
CN(CC(=O)Nc1ccc(Cl)c(S(=O)(=O)N(C)C)c1)Cc1ccccc1	-24	9	15	65*	-1	59
O=C(COc1ccc(F)c(Cl)c1)NC(=O)NC1CCCC1	x	-2	x	8	2	x
Cc1ccc(C(=O)COC(=O)C2CC(=O)N(c3nc(-c4ccccc4)cs3)C2)cc1C (stereo not given)	9	-3	4	0	0	x
Cc1nn(-c2ccccc2)c(C)c1Cc1ccc(O)cc1	18	8	-3	88*	-2	66
CCN(CC)S(=O)(=O)c1cccc(NC(=O)c2ccc(Br)cc2)c1	96*	-1	-7	x	-8	-1
COc1cc(C)ccc1OCCCCOc1ccccc1C(C)=O	-6	2	-15	x	-2	-6
COc1ccc(-c2noc(=O)[nH]2)cc1	-10	-3	15	x	3	-4
CC(C)(C)C(=O)O/N=C(\N)c1ccc(Br)cc1	-16	4	0	x	2	23
COc1ccc(C)cc1S(=O)(=O)N(C)CC(N)=O	9	0	-13	-4	1	-9
NS(=O)(=O)c1ccc(N=Nc2ccc(O)c3ncccc23)cc1	40	5	2	x	1	-33
CC(C)(C)C(=O)N1CCn2c1nc1ccccc12	-5	-2	-4	0	2	-2
